B-score data for 97 compounds are collected here from PubChem BioAssay AID641 (Vanderbilt High Throughput Screening Facility, 2007).

In all, about 58,000 compounds went through this assay and about 3,400 (5.9%) were called active. The full list was thinned out, with actives kept by preference. A number with no mark means an inactive call.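 The calls were made as follows: active = luminescence count or its row- and column-corrected plate score outside the 99.7% band of the plate's sample wells, on either side; inactive = the rest.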

Sequence of D(1A) dopamine receptor (Homo sapiens) (P21728 whole entry, looked up): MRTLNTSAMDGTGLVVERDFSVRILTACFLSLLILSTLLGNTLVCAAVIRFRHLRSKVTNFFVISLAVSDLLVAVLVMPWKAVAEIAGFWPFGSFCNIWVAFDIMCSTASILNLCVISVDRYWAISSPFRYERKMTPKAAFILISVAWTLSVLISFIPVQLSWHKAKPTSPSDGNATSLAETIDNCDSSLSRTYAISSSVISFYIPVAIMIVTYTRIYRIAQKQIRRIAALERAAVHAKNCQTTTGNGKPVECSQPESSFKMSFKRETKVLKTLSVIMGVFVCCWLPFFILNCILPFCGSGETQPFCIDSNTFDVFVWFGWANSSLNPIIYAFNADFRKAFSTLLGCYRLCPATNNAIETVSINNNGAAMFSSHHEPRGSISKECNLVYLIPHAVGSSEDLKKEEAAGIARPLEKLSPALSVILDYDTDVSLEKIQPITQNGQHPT

This assay concerns the target D(1A) dopamine receptor (Homo sapiens) (UniProt P21728). Put plainly: D1 CRE-luciferase signal change, two-sided – cell-based, HEK293 D1, dopamine EC30, D1 allosteric modulator project, primary screen (AID 641). Conditions: dopamine EC30 potentiation, at 10 µM, actives deviate in either direction.
In the case of `COc1ccc(C2=CC(c3cccc(OC)c3)n3nnnc3N2)cc1` (configuration not stated), the B-score is 1.89. For `CCOC(=O)C1Cn2c(nc3c(c2=O)C(C)(CC)Cc2ccccc2-3)S1` (configuration not stated), the B-score was -0.309. For the compound `CN(CC(=O)NC1CCCCC1)S(=O)(=O)c1cccc2cccnc12`, the B-score was -1.04. As for `CC(C)c1nc(-c2ccccn2)no1`, the B-score was -0.397. Then `Cc1ccc(N2C(=O)c3oc4ccccc4c(=O)c3C2c2cccnc2)nc1` (configuration not stated), with 0.194; and `Cc1ccc(N2C(=O)CC(NCc3ccc4c(c3)OCO4)C2=O)cc1Cl` (configuration not stated), with 0.36. The same measure for `COC(=O)c1sc(NC(=O)c2ccc(OC)cc2OC)nc1C`: -2.64 (active). Take `Cn1c(=NC(=O)C2CC2)sc2cc(F)cc(F)c21`: the B-score was 1.19. As for `CCN(CC)C(=O)CSc1nnc(-c2cccc(OC)c2)o1`, the B-score was -0.393. Then `COc1cccc(CNC(=O)C2CCN(S(=O)(=O)c3cccc4cccnc34)CC2)c1`, with 0.421; and `Nc1ccc(S(=O)(=O)NC(=O)c2ccccc2)cc1`, with 31.8 (active); and `CN1c2ccccc2-c2nc3ccccc3n2C1c1ccco1` (configuration not stated), with -2.57.

Turning to `CCOc1ccc2[nH]c(=O)c(CN(Cc3nnnn3Cc3ccccc3)CC3CCCO3)cc2c1` (configuration not stated), the B-score was -0.307. Then `Cn1nnnc1SCc1cc(=O)[nH]c2ccccc12`, with 0.325; and `CN=C1SC(C(=O)O)CC(=O)N1C` (configuration not stated), with -0.346; and `Cc1cccc(N2CCN(Cc3c(C)n(C)n(-c4ccccc4)c3=O)CC2)c1C`, with -0.359.

`CC(C)C1C2=C(CC(C)(C)CC2=O)ON1c1ccccc1` (configuration not stated): the B-score was 6.74 (active).

For `CCOc1cc(N2CCOCC2)c(OCC)cc1NC(=O)COc1cccc2cccnc12`, the B-score is -6.32 (active). As to `COc1ccc(OC)c(C(c2nnnn2C(C)(C)C)N2CCc3ccccc3C2)c1` (configuration not stated), the B-score was -4.02 (active). Then `COc1ccc(C(=O)NCCc2ccc(S(N)(=O)=O)cc2)cc1OC`, with -0.0032; and `O=C(O)c1ccc(-n2cccc2)cc1O`, with -0.446. Regarding `C/C(O)=C\c1nc(=O)c2c(C)cc(C)nc2n1-c1ccccc1`, the B-score was 0.549.

As to `CCCC(C(=O)N1CCOCC1)N1C(=O)C2C3C=CC(C3)C2C1=O` (configuration not stated), the B-score was -0.388. The same measure for `FC(F)Oc1ccccc1C1CC(c2ccc(Br)s2)Nc2ncnn21` (configuration not stated): 0.0618; for `C=CCNc1nc(C)nc(OC)n1`: 0.422. The same measure for `O=C(COc1ccc2c3c(c(=O)oc2c1)CCC3)NC1CCCCC1`: -1.02. As to `N#Cc1nc(-c2ccc(OCc3ccccc3)cc2)oc1NCCCN1CCOCC1`, the B-score was -0.727. The same measure for `Cc1ccc(C)c(NC(=O)CSc2nnc(Cc3cccn3C)n2-c2ccc(F)cc2)c1`: -0.0122; for `CCc1nnc(NC(=O)C2CCCN2S(=O)(=O)c2ccccc2)s1` (configuration not stated): -0.0231; for `OC(COc1ccccc1)Cn1cc(Br)cn1` (configuration not stated): -0.000319. The same measure for `Cc1nn(-c2ccccc2)c2c1C(=O)NC(=O)C(C)(C)C2`: 20.5 (active). Then `Cc1ccc(C)c2[nH]c(=O)c(CCNC(=O)CC(C)C)cc12`, with -0.219; and `O=C(NCc1ccco1)c1cccn2c(=O)c3cc(Br)ccc3nc12`, with -0.861; and `Cc1ccc(C2CC(c3cccc(C)c3)n3nc(N)nc3N2)cc1` (configuration not stated), with 6.52 (active).

On to `COc1ccc(CCNC(=O)c2cc3sccc3n2C)cc1OC`, for which the B-score was 4.1 (active).

In the case of `C=C1c2cc(CC)ccc2NC(=O)N1c1ccc(C)cc1`, the B-score is -1.84. Then `CCN(c1ccccc1)S(=O)(=O)c1ccc(N)cc1`, with 0.0758; and `COC(=O)c1ccc(/C=N\n2c(C)nnc2C)cc1`, with -1.78. As to `COc1ccc(CCNC(=O)C2CCN(c3nn4c(=O)cc(C)nc4s3)CC2)cc1OC`, the B-score was -0.543. The same measure for `CC(C[N+](C)(C)C)OC(N)=O` (configuration not stated): 0.394. The same measure for `CCCCn1c(SCC(=O)NCCc2ccc(OC)c(OC)c2)nc2c1c(=O)n(C)c(=O)n2C`: 0.0783; for `CCc1c(O)nc(SCC(=O)N2CCCCC2)n(-c2ccccc2C)c1=O`: 0.0102.

Consider `CCCCc1nc2ccccc2c(=O)n1NC(=O)c1c(O)c2cccc3c2n(c1=O)CC3`, for which the B-score is -0.934.

Turning to `Fc1ccc(-c2nnc3sc(-c4ccc5c(c4)OCO5)nn23)cc1`, the B-score was 0.575. Then `CN(CCc1ccccn1)S(=O)(=O)c1ccc2c3c(cccc13)C(=O)N2`, with 0.281.

In the case of `Cc1ccc(OCCCC(=O)N2CCOCC2)c(C)c1`, the B-score is -1.03. The same measure for `Cn1c(=O)[nH]c(=O)c2c1nc(N1CCN(CCO)CC1)n2CCSc1nc2ccccc2s1`: 0.525.

For the compound `CCOc1ccccc1/C=c1\sc2nc(-c3ccco3)nn2c1=O`, the B-score was -0.399. In the case of `Oc1ccc(Cl)cc1/C=N/c1nc2ccccc2[nH]1`, the B-score is 1.49. The same measure for `CCOc1ccc2c(c1)cc(CN(C(=O)CC)C1CCCCC1)c1nnnn12`: 12.6 (active); for `CCn1c(SCCC(C)C)nnc1-c1c[nH]c2ccccc12`: -1.04. The same measure for `CCOC(=O)c1cc(-c2ccc(Cl)s2)nc2c1c(C)nn2C`: 0.665; for `Cc1cc(=O)oc(C)c1C(=O)Nc1cnc2ccccc2c1`: -0.206; for `N#Cc1nc(Cc2ccccc2)oc1NCCc1ccccc1`: 4.08 (active). As to `N#Cc1c(/N=C/N2CCCC2)oc(-c2ccccc2)c1-c1ccccc1`, the B-score is 0.952. Then `O=C(Cn1cnc2c(nnn2Cc2ccc(F)cc2)c1=O)NCc1ccc2c(c1)OCO2`, with -1.24; and `Cc1ccc(C)c(S(=O)(=O)n2cnc3ccccc32)c1`, with 0.135; and `CCCc1nc(N)nc2c1C(=O)CC(C)(C)C2`, with 14.2 (active). The same measure for `CCOC(=O)c1c(NC(=O)CSc2nnc(C)c(=O)[nH]2)sc2c1CCC2`: 1.36; for `COCCN1Cc2cccc(C(=O)Nc3ccccc3OC)c2C1=O`: 0.446. For the compound `CCc1cc(=O)oc2cc(OCC(=O)N3CCCc4ccccc43)ccc12`, the B-score was 8.41 (active). Then `CCOc1ccc(N2C(=O)CC(N(O)c3ccccc3)C2=O)cc1` (configuration not stated), with 0.305. Then `CCN1CCCC1CNc1ncnc2c1[nH]c1ccc(F)cc12` (configuration not stated), with -0.311. `CCOc1cccc(-c2nnc3sc(COc4ccc(OC)cc4)nn23)c1`: the B-score was -0.0728. The same measure for `COc1ccc(-c2nc(CS(=O)CC(=O)N3CCc4ccccc4C3)c(C)o2)cc1` (configuration not stated): -0.182; for `CCOc1cc(CN2CCN(C(=O)CC(C)C)CC2)ccc1OC`: 0.0601. Then `O=S(=O)(c1cccs1)N1CCc2ccccc2C1`, with 7.95 (active); and `Cc1ccc2c(c1)NCC(C(=O)NC1CCC(C)CC1)O2` (configuration not stated), with 0.396; and `O=C(Oc1ccccc1)c1ccc2nccnc2c1`, with 0.299. Consider `COc1ccc(-c2n[nH]c(C)c2-c2ccc(OC)c(OC)c2)c(O)c1`, for which the B-score was 2.72 (active). Then `CCCC(=O)N=c1sc2cccc(F)c2n1C`, with 0.69; and `Cc1cc(=O)cc(C)[nH]1`, with -0.271; and `Cn1c(=O)c2[nH]c(NCC3CCCO3)nc2n(-c2ccccc2)c1=O` (configuration not stated), with 2.53 (active). Then `Cn1cccc1C(=O)NC(=O)COC(=O)Cc1coc2ccc3ccccc3c12`, with -0.19; and `O=C(CSc1nc(-c2ccco2)cc(C(F)(F)F)n1)NCc1cccs1`, with 0.0388. Then `CCn1cc(C(=O)NCc2ccc(OC)cc2OC)c(=O)c2ccc(C)nc21`, with 5.55 (active).

Regarding `Cc1nc2sc(C(c3ccco3)N3CCC4(CC3)OCCO4)c(O)n2n1` (configuration not stated), the B-score is -0.00625. The same measure for `COc1cccc(-c2nnc(NC(=O)c3ccc(S(=O)(=O)N(CC(C)C)CC(C)C)cc3)o2)c1`: -2.79 (active); for `N#Cc1nc(Cc2cccc3ccccc23)oc1NCc1ccc2c(c1)OCO2`: -0.388. Regarding `COc1ccc(N(CC(=O)NC2CCCCCCC2)S(=O)(=O)c2c(C)nn(C)c2C)cc1`, the B-score is -0.289. Then `COc1ccc(C(=O)n2nc(-c3ccc(Cl)cc3)nc2N)cc1OC`, with 1.72.

Turning to `Cc1ccc(S(=O)(=O)Nc2ccccc2CNc2c(C)n(C)n(-c3ccccc3)c2=O)cc1`, the B-score was 1.04. As for `CCOc1ccc(-c2nnn(CC(=O)N3CCN(c4ccc(F)cc4)CC3)n2)cc1OCC`, the B-score was -0.401. The same measure for `O=C(O)C1CCCN(S(=O)(=O)c2cccc3cccnc23)C1` (configuration not stated): 0.0158; for `CC1(C)CN=C(N2CCN(c3ncnc4sc5c(c34)CCCC5)CC2)S1`: -0.977; for `O=C(CSc1nnc2scc(-c3ccc(F)cc3)n12)NCc1ccco1`: 6.74 (active). In the case of `O=C(CSc1nnnn1C1CCCC1)Nc1ccc2c(c1)OCCO2`, the B-score was -0.309.

For `O=C(O)C1CC(=O)N(Cc2cccnc2)C1` (configuration not stated), the B-score is -0.0843. As for `CC(C)(CNCC(O)c1ccccc1)N1CCOCC1` (configuration not stated), the B-score is 0.153. Then `CCC(C)n1[nH]c(=O)cc1N` (configuration not stated), with -0.0177; and `COc1ccc(-c2nnn(CC(=O)N(CCO)C(C(=O)NC3CCCC3)c3ccc(F)cc3)n2)cc1` (configuration not stated), with -0.256. The same measure for `Cc1ccc(-n2ncc3c(=O)[nH]cnc32)c(C)c1`: -0.523; for `Cc1ccc(-c2noc(-c3ccccc3C(=O)NCC3CCCO3)n2)cc1` (configuration not stated): -0.376; for `C/C(=C\C(=O)c1ccccc1)Nc1cccc(O)c1`: 4.14 (active). The same measure for `CN1CCN(CC(O)COCc2ccc3c(c2)OCO3)CC1` (configuration not stated): 3.63 (active); for `Cc1c(-c2nn(C)c(=O)c3ccccc23)oc2ccc(F)cc2c1=O`: 1.77; for `c1csc(-c2cn3c(n2)SCC3)c1`: -0.433.
